{
  "source": "PubChem BioAssay (Tox21)",
  "note": "Inconclusive results are not listed. Active and inactive are the calls of the source. The call rests on the fitted dose curve; in most records, active means well fitted cell-killing curve with a large enough effect in the repeat runs; inconclusive means weak or mixed curves, or effect the other way; inactive means flat fitted curve, though single readings scatter. On the % scale 0 is the no-effect control and ±100 the full control effect.",
  "data": [
    {"assay": "cAMP Responsive Elements (CRE) small molecule agonists, cell-based qHTS assay: qHTS cell viability counter screen (AID 2060914); further: nearly all actives have a fitted effect of over 50% in size", "conditions": "CRE-bla HEK293T viability, CellTiter-Glo luminescence, 5 h; series mostly up to 92.4 µM; activity change, negative = cytotoxicity: at the top concentration", "procedure,_shortened": "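Cytotoxicity counter screen multiplexed with the CRE-bla reporter assay in HEK 293T cells: 3 h compound exposure at 37 °C, followed by CellTiter-Glo luminescence measured in the same wells.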", "values": [
      {"smiles": "CC(O)CC(C)O", "note": "(stereo unspecified)", "activity change, negative = cytotoxicity": "4.01% (inactive)"},
      {"smiles": "CC(C)(C)C(=O)CCc1ccc(Cl)cc1", "activity change, negative = cytotoxicity": "1.71% (inactive)"},
      {"smiles": "C1CCCCC1", "activity change, negative = cytotoxicity": "1.75% (inactive)"},
      {"smiles": "CCOC(=O)C(=O)c1csc(NC=O)n1", "activity change, negative = cytotoxicity": "-1.86% [at 42.5 µM] (inactive)"},
      {"smiles": "O=C(O)CNC(=O)c1ccc(CO)o1", "activity change, negative = cytotoxicity": "2.79% (inactive)"},
      {"smiles": "C=C(C)C1CC=C(C)C(=O)C1", "note": "(stereo unspecified)", "activity change, negative = cytotoxicity": "13% (inactive)"},
      {"smiles": "O=C(O)c1cc(O)c2c(c1)C(=O)c1cccc(O)c1C2=O", "activity change, negative = cytotoxicity": "0.496% (inactive)"},
      {"smiles": "CC(=O)OCC(=O)[C@H]1CC[C@H]2[C@@H]3CCC4=CC(=O)CC[C@]4(C)[C@H]3CC[C@]12C", "activity change, negative = cytotoxicity": "-1.4% [at 42.5 µM] (inactive)"},
      {"smiles": "CCN(CC)c1ccc2c(-c3ccccc3C(=O)O)c3ccc(=[N+](CC)CC)cc-3oc2c1", "activity change, negative = cytotoxicity": "2.88% (inactive)"},
      {"smiles": "C/C=C(\\C)C(=O)OCC/C=C\\CC", "activity change, negative = cytotoxicity": "7.29% (inactive)"},
      {"smiles": "COc1ccccc1C=O", "activity change, negative = cytotoxicity": "0.373% (inactive)"},
      {"smiles": "CC[C@]1(O)C[C@H]2CN(CCc3c([nH]c4ccccc34)[C@@](C(=O)OC)(c3cc4c(cc3OC)N(C=O)[C@H]3[C@@](O)(C(=O)OC)[C@H](OC(C)=O)[C@]5(CC)C=CCN6CC[C@]43[C@@H]65)C2)C1", "activity change, negative = cytotoxicity": "12.6% [at 42.5 µM] (inactive)"},
      {"smiles": "CN1CCC(=C2c3ccccc3Sc3ccccc32)CC1", "activity change, negative = cytotoxicity": "3.91% [at 42.5 µM] (inactive)"},
      {"smiles": "COc1ccc2cccc(CCNC(C)=O)c2c1", "activity change, negative = cytotoxicity": "7.72% [at 42.5 µM] (inactive)"},
      {"smiles": "CCC(=O)CC(C)CC", "note": "(stereo unspecified)", "activity change, negative = cytotoxicity": "6.36% [at 0.349 µM] (inactive)"},
      {"smiles": "C#C[C@]1(O)CC[C@H]2[C@@H]3CCC4=CC(=O)CC[C@@H]4[C@H]3CC[C@@]21C", "Potency": "inactive"},
      {"smiles": "Nc1cc(Cl)c(N)c(Cl)c1", "Potency": "inactive"},
      {"smiles": "COc1ccc2[nH]c(S(=O)Cc3ncc(C)c(OC)c3C)nc2n1", "note": "(stereo unspecified)", "activity change, negative = cytotoxicity": "-2.3% [at 42.5 µM] (inactive)"},
      {"smiles": "CCC=O", "activity change, negative = cytotoxicity": "4.71% (inactive)"},
      {"smiles": "CC(=O)OC/C=C(\\C)CCC=C(C)C", "Potency": "inactive"},
      {"smiles": "COc1ccc(C)cc1", "activity change, negative = cytotoxicity": "-3.99% (inactive)"}
    ]}
  ]
}
